IL-1B inflam inh – qHTS for Inhibitors of Inflammasome Signaling: IL-1-beta AlphaLISA Primary Screen. THP-1 LPS/ATP IL-1B secretion, AlphaLISA, 16 h; active compounds read low. activity change, % at 57.5 µM. 360,000 tested, 4.7% active. AID 743279, 2014; in the data active means activity change below about -50%; inconclusive means mostly about -30% to -49%
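Secreted IL-1B measured by AlphaLISA bead assay after 16 h compound exposure of THP-1 cells; compounds (final up to 57.5 uM) added 1 h before LPS (250 ng/mL) and ATP (1.25 mM) stimulation; lower signal means less secretion.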
Giardia kill – Small Molecules that selectively kill Giardia lamblia: qHTS | Giardia lamblia trophozoite viability | activity change, % at 7.66 µM, hits read low | 340,000 tested, 0.15% active | AID 540267, 2011; in the data active means activity change below about -80%; inconclusive means between about -30% and that limit;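 further: parasites exposed to compound for two days anaerobically before the ATP read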
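Trophozoites 100 cells/well + cpd; 48 hrs, 37 deg C, anaerobic. ATPLite 1-Step added, 15-30 min RT, luminescence read (ATP-based viability).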
TDP1 cell CPT – qHTS for Inhibitors of human tyrosyl-DNA phosphodiesterase 1 (TDP1): qHTS in cells in presence of CPT; chicken DT40 Tdp1-/-;hTDP1 cells + 20 nM CPT, ATP luminescence, 48 h; Potency, µM (series often up to 46.2 µM), for the others: at the highest dose activity change, negative = growth inhibition, hits mostly inhibitors; 420,000 tested, 12% active; AID 686979, 2013; further: potency means the concentration at half of the fitted maximal effect; nearly all actives have a fitted effect of over 55% in size
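Chicken DT40 Tdp1-/- cells stably complemented with human TDP1 were seeded at 400 cells/well in medium containing 20 nM camptothecin, exposed to pin-transferred compounds, and grown at 37 °C for at least 48 hr. Viability was read as ATP luminescence.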
TDP1 block – qHTS Assay for Inhibitors of Tyrosyl-DNA Phosphodiesterase (TDP1); Tyrosyl-DNA phosphodiesterase 1 (Homo sapiens), Q9NUW8; recombinant TDP1, AlphaScreen DNA substrate cleavage; Potency, µM (top dose mostly 130 µM), for inactives: top-dose activity change, negative = inhibition, usual class: inhibitors; 350,000 tested, 0.28% active; AID 485290, 2010; further: potency means the concentration at half of the fitted maximal effect; nearly all actives have a fitted effect of over 40% in size
Target sequence (Q9NUW8 whole entry, looked up): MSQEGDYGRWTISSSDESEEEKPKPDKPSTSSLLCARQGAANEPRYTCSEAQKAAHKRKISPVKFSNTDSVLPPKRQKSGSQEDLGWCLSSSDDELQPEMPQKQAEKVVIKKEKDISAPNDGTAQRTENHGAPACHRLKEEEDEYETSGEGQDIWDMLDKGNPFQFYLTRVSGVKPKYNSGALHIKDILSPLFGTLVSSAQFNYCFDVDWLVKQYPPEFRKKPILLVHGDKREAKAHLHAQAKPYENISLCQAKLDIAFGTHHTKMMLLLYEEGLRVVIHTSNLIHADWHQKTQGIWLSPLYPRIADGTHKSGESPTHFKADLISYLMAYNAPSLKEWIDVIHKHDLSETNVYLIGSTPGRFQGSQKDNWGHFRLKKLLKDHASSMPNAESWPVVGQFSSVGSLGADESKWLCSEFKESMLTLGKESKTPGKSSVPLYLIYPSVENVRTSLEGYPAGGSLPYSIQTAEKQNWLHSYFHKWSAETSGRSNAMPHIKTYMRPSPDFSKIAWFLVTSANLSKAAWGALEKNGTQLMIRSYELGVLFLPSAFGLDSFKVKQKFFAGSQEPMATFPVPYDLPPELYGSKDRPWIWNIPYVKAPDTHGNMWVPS
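AlphaScreen read-out: signal falls as enzyme removes the 3' tyrosine-FITC from a 5'-biotinylated DNA oligo (15 nM, 5 min, RT). Enzyme was E. coli-made recombinant Tdp1 at 1 nM, exposed to compound for 15 min beforehand; beads 10 ug/ml, 10 min.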
DT40 TDP1 no CPT – qHTS for Inhibitors of human tyrosyl-DNA phosphodiesterase 1 (TDP1): qHTS in cells in absence of CPT; 420,000 tested, 15% active; DT40 Tdp1-/- hTDP1 cells, no CPT, ATP luminescence, 48 h; AID 686978, 2013; Potency, µM (titrated, usually from 46.2 µM), without a hit: at the top dose activity change, negative = growth inhibition, most hits filed as inhibitors; further: potency means the concentration at half of the fitted maximal effect; nearly all actives have a fitted effect of over 55% in size
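No-CPT arm: Tdp1-/-;hTDP1 DT40 cells (400/well) plus compounds, incubated ≥48 hr at 37 °C. Readout CellTiter-Glo luminescence.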
ELG1 DNA repair – qHTS screen for small molecules that inhibit ELG1-dependent DNA repair in human embryonic kidney (HEK293T) cells expressing luciferase-tagged ELG1; 330,000 tested, 2.3% active; AID 504467, 2011; HEK293T ELG1-luciferase reporter, luminescence, 16 h; DNA damage induced by 5-fluorouridine; Potency, µM (titrated, usually from 46.1 µM), without a hit: at the highest dose activity change, negative = inhibition, most hits filed as inhibitors; further: potency means the concentration at half of the fitted maximal effect; nearly all actives have a fitted effect of over 55% in size
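HEK293T cells expressing luciferase-tagged ELG1 (2,000/well) received 5-Fluorouridine plus compound or DMSO for 16 hr at 37 °C. Luciferase was read by ONE-Glo luminescence after 30 min at room temperature.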
Active calls of the source: *; i = inactive; ? = inconclusive; . = not tested or not shown; ! = not confirmed by another sample; [ ] = remark or other dose. This is a sample that favours compounds with a hit; in the whole collection about 19% have one here. Unless noted, the call rests on the fitted dose curve; in most records, active means well fitted curve in the direction sought with a large enough effect; inconclusive means small, poorly fitted or top-dose-only effect, or another doubt; inactive means no such curve, though single readings can be large; an effect the other way counts as inactive or inconclusive. On the % scale 0 is the no-effect control and ±100 the full control effect.

SMILES	IL-1B inflam inh	Giardia kill	TDP1 cell CPT	TDP1 block	DT40 TDP1 no CPT	ELG1 DNA repair
Cc1ncc(N=Nc2ccccc2Cl)c(-c2ccccc2)n1	?	-6.4	?	12.4%	?	19.4%
O=C(N/N=C/C=C/c1ccccc1[N+](=O)[O-])c1cc(-c2ccccc2)n[nH]1	0.0	-12.3	16.4µM*	-2.6%	14.6µM*	?
O=C1CC(NS(=O)(=O)c2ccccc2F)CN1c1ccc2c(c1)OCCO2 (centres undefined)	6.3	10.4	-2.3%	.	-9.4%	22.6%
O=C1NC2(CCCCC2)C(=O)N1CC(=O)N(Cc1ccccc1)c1ccccc1	-7.8	46.7	-20.9%	2.0%	-9.8%	2.1%
CCc1cccc(NC(=O)CCc2nc3cccnc3n2Cc2ccc(OC)cc2)c1	.	.	-16.3%	4.6%	?	.
O=C(N/N=C/c1ccc(Cl)cc1Cl)c1ccncc1	-4.0	-1.0	14.6%	1.9%	0.2%	14.0%
O=C1CN(C(=O)C2CCC(=O)N(CCc3ccc(Cl)cc3)C2)CCN1 (centres undefined)	20.8	2.1	-12.2%	3.7%	-6.8%	20.1%
O=C(NNC(=O)c1csc(N2CCOCC2)n1)c1cccnc1	14.8	12.7	21.1%	.	-19.3%	18.1%
Cc1cccc(C#Cc2ccccc2)n1	-18.4	-11.1	?	-2.5%[56.1 µM]	29.9µM*!	?
CC(=O)Nc1ccc2nc(SCC(=O)Nc3ccc(N4CCOCC4)c(Cl)c3)sc2c1	0.0	-0.5	?	0.0%	?	?
CC1=C(C(=O)N(C(C)C)C(C)C)CC(CC(=O)NCCCN(C)C)C(=O)N1Cc1ccc(F)cc1 (centres undefined)	8.6	.	4.2%	.	3.6%	.
Cc1c(NC(=O)c2ccco2)cccc1-c1nc2cccnc2s1	57.8	0.3	20.6µM*	9.3%	?	-17.4%
CCC(=O)N1CCc2cc(Br)cc(S(=O)(=O)N3CCCC(C(=O)N(C)c4ccc(Br)cc4)C3)c21 (centres undefined)	.	.	18.4µM*	3.6%	?	.
O=C(NCC1CCCO1)c1nn2c(c1Cl)NC(c1ccc(F)cc1)CC2C(F)(F)F (centres undefined)	-16.6	-1.4	16.4µM*	-3.8%	?	10.5%
O=C(Nc1ccccc1N1CCN(C(=O)c2ccc(Cl)cc2)CC1)c1cc(Br)ccc1Cl	-12.3	-15.3	?	1.9%	14.6µM*	-2.7%
CCOc1ccccc1NC(=O)/C(C#N)=C/c1c(C)nn(-c2ccc(F)cc2)c1Cl	-9.9	-6.7	13µM*	-1.1%	-19.5%	4.8%
CC(C)c1nc2sc3c(SCCN(C)C)ncnc3c2c2c1CCC2	18.5	-7.7	-20.7%	.	?	.
COc1ccc(-n2c(=S)[nH]c3cc(C(=O)Nc4cc(C(N)=O)ccc4OC)ccc3c2=O)c(OC)c1	-14.5	-4.9	4.9%	-0.4%	-24.3%	0.4%
CCOC(=O)c1c(NC(=O)C2=C(C)NC(=S)NC2c2ccc(CC)cc2)sc(C)c1C (centres undefined)	.	.	.	7.1%	.	6.51µM*
CCC(=C(c1ccc(OC)cc1)c1ccc(OC)cc1)c1cn(CC(O)CN(CCO)CCO)c2ccccc12 (centres undefined)	?	4.9	?	5.0%	20.6µM*	?
Cn1cc(C(=O)N/N=C/C2=C(N3CCOCC3)C(=C\c3ccccc3)/CC2)ccc1=O	25.8	-4.9	?	-1.2%	?	?
COC(=O)c1ccc(-c2ccc(/C=N/N3C(=O)C4C5C=CC(CC5)C4C3=O)o2)cc1 (centres undefined)	1.8	3.9	0.3%	5.1%	-27.7%	?
O=C(CSCC(=O)N1CCCCC1)Nc1nc(-c2ccc(Cl)s2)cs1	12.6	11.4	-2.4%	0.0%	-27.5%	?
CC(NC(=O)COc1cccnc1[N+](=O)[O-])c1ccc(Cl)cc1 (centres undefined)	-0.1	?	-24.2%	-0.5%	-18.1%	-2.5%
O=c1oc(-c2cccs2)nc2sc3c(c12)CCCC3	32.9	10.7	-22.4%	-2.2%	-11.4%	?
SMILES	IL-1B inflam inh	Giardia kill	TDP1 cell CPT	TDP1 block	DT40 TDP1 no CPT	ELG1 DNA repair
O=C(NNC(=O)c1ccc(Br)s1)NC1CCCCC1	0.0	-2.4	-14.9%	56.2µM*	-4.2%	?
CN1CCN(C(=O)Cn2ncc3c4ccccc4n(Cc4ccc(Cl)cc4)c3c2=O)CC1	.	.	23.1µM*	5.1%	10.3µM*	.
CCN(c1ccccc1)S(=O)(=O)c1cccc(C(=O)Nc2ccc(C)cn2)c1	-25.3	-3.5	?	1.6%	-12.5%	?
CC(C)(C)C(=O)/C(=C\c1ccc([N+](=O)[O-])cc1)n1cncn1	.	.	.	4.2%[56.1 µM]	.	11.6µM*
CC(C)(C)OC(=O)N(CCc1ccccc1)Cc1ccc(OCc2cccc(NC(=O)C3CCC3)c2)cc1	0.0	14.2	20.6µM*	.	14.6µM*	.
COC(=O)c1ccc2c(=O)n(-c3ccccc3F)c(=S)[nH]c2c1	60.5	-10.8	-27.6%	7.9%	-25.0%	18.3µM*
COc1ccc(OC)c(CNc2ncnc3c2nc2n3CCCC2)c1	.	.	13µM*	7.5%	?	.
CC(C)(C)C(=O)Nc1cc2c3c(c1)CCN3C(=O)CC2	4.7	-8.9	17.1%	-0.3%	26.2%	?
Cc1c(Cl)cccc1-n1ncc(C(=O)Nc2ccc(Br)cc2F)c1C1CCNCC1	.	.	4.11µM*	5.3%	5.17µM*	.
COc1ccc(C(=O)NCC(=O)N2CCC(Cc3ccccc3)CC2)cc1OC	-10.6	-15.8	?	3.9%	?	-19.0%
Cc1ccc(CNCCCSc2nc(C)cc(C)n2)cc1	?	-9.6	?	6.0%	?	-17.8%
CC(C)c1ccc(C(=O)N2CCCC(c3cc(C(=O)NCc4ccccc4)no3)C2)cc1 (centres undefined)	-1.1	.	13µM*	.	14.6µM*	.
CC1=C(C(=O)OCCCCCl)C(c2cc3c(cc2Br)OCO3)NC(=O)N1 (centres undefined)	-17.9	-10.0	-26.7%	.	?	?

Source: PubChem (National Center for Advancing Translational Sciences (NCATS))
